This passage reports IFI results from ChEMBL document CHEMBL1157539, “Thousands of chemical starting points for antimalarial lead identification” (Nature, 2010).

The full ranking holds about 13,000 compounds; the median of “IFI” is about 4, and the highest 2% start at about 17. This excerpt belongs to a sample that is enriched for the highest values.

This test in a line: GSK_TCMDC: Inhibition Frequency Index (IFI). The number of non-kinase HTS assays where a compound showed > 50 % inhibition, expressed as a percentage of the number of such assays in which the compound was tested. In kind it is functional.
In turn, `COc1ccc2c(=NN=C(C)c3ccccn3)cc(C)[nH]c2c1` registered an IFI of 4.96%. The result for `C=CCc1ccc(C[C@H](NC(=O)OC(C)(C)C)C(=O)OC)cc1` reads 18.9%. The same measure for `COc1ccc(CNC(=O)c2cnc3c(O)cccc3c2Nc2cccc(NC(=O)c3ccc(F)cc3)c2)cc1`: 6.98%; for `Nc1ccc(-c2ccc(NC(=O)Nc3cc(C(F)(F)F)ccc3F)cc2)cn1`: 1.32%. In turn, `NCCCN(Cc1ccc(Cl)c(Cl)c1)C(=O)Nc1ccc(Cl)c(Cl)c1` showed an IFI of 17.7%. The result for `CCc1cn(CC(=O)N(CCOc2ccc(-c3ccc(C(F)(F)F)cc3)cc2)CCN(CC)CC)c(SCc2ccc(F)cc2)nc1=O` reads 6.34%; that for `COc1ccccc1C1CCN(C2CCC(NC(=O)/C=C/c3ccc(OC(F)(F)F)cc3)CC2)CC1` (stereo unspecified), 11.7%. The result for `CCCCNS(=O)(=O)c1ccc(NC(=O)c2cc([N+](=O)[O-])ccc2Cl)cc1` reads 5.17%; that for `Cc1cccc(Nc2nc(N[C@@H]3CCCNC3)nc3cc[nH]c(=O)c23)c1`, 16.7%; that for `COc1cccc2c(N/N=C/c3ccccc3[N+](=O)[O-])ccnc12`, 3.62%. On to `Cc1cc(OCCCNc2nc(NCCc3ccc(O)cc3)nc(N3CCNCC3)n2)c(Cl)c(C)c1Cl`, for which the IFI worked out at 18.5%.

In turn, `CN(C)CCNCc1cccc(-c2ccc3c(Nc4cc(O)c(Cl)cc4F)ccnc3c2)c1` yielded an IFI of 3.68%. `Oc1ccc2ccccc2c1C=NNc1nc(=Nc2ccccc2)nc(N2CCOCC2)[nH]1` had an IFI of 3.68%. The result for `O=C(/C=C/c1ccc(Cl)c(Cl)c1)N1CCN(C(=O)Nc2ccc(C(F)(F)F)cc2)CC1` reads 22.1%; that for `O=S(=O)(c1ccccc1)n1ccc2cc(Nc3ncnc4cc(C#C[C@H]5CCCN5)sc34)ccc21`, 8.57%; that for `COc1cc(CNCCCCCCNCc2cc(OC)cc3ccccc23)c2ccccc2c1`, 10.1%.

The molecule `O=C(c1cc(C(=O)NC2CCCCC2)c(=O)n(C2CCCCC2)c1)c1cc(F)ccc1O` had an IFI of 19.4%. Regarding `Cc1nnsc1C(=O)Nc1cccc(-c2cccc(-c3nc4cc(F)ccc4[nH]3)c2)c1`, the IFI is 6.42%. The same measure for `CCCCC(NCC)c1ccc(OCCOc2ccc(C(CCCC)NCC)cc2)cc1` (stereo unspecified): 8.82%. As for `CN(C)c1ccc(-c2ccc(C(=O)NC3CCN(Cc4cccc(C(F)(F)F)c4)CC3)s2)cc1`, the IFI came to 11.1%. The same measure for `O=S(=O)(NCCN1CCCC1)c1ccc(-c2ccc(CNCc3ccccc3)cc2)cc1F`: 6.54%; for `Cc1cccc(Nc2c(-c3cc(Br)ccc3O)nc3ncccn23)c1`: 8.7%; for `O=C(CNCC1CCCCC1)Nc1cc(C(F)(F)F)ccc1Cl`: 4.23%.

Take `Cc1ccc2c(=O)cc(CCc3cccc(F)c3F)n(CC(=O)N(Cc3ccc(-c4ccc(C(F)(F)F)cc4)cc3)C3CCN(C)CC3)c2n1`: the IFI turned out to be 8.51%.

For the molecule `CC(C)N1CCC(N(Cc2ccc(-c3ccc(Cl)cc3)cc2)C(=O)Cn2c(CCc3cccc(F)c3F)nc(=O)c3ccccc32)CC1`, the IFI is 7.8%. The same measure for `Cc1ccc2[nH]c(-c3ccccc3)cc(=NN=Cc3cccnc3)c2c1`: 1.52%.

For `O=C(/C=C/c1ccccc1Cl)Nc1ccc(Br)c(OCCN2CCCCC2)c1`, the IFI turned out to be 5.52%.

Take `CC(C)C[C@H](Nc1ccnc(NCC2CCCCC2)n1)C(=O)NCCc1ccccc1`: the IFI amounted to 8.89%. `CC1(C(=O)Nc2ccc([N+](=O)[O-])cc2O)CC2c3ccccc3C1c1ccccc12` (stereo unspecified) yielded an IFI of 17.4%. For `CCCCCCCNCc1c(O)ccc2c(CNCCCCCCC)c(O)ccc12`, the IFI was 13.6%. The same measure for `Cc1ccc(C(O)CNc2ccnc(Nc3cccc(-c4csc(C)n4)c3)n2)cc1` (stereo unspecified): 8.74%; for `CNC(=O)C1Cc2c([nH]c3cc(Br)ccc23)C2(CCN(CCc3ccccc3)CC2)N1` (stereo unspecified): 7.86%; for `O=C(Nc1cccc(CN2CCCN(CCc3ccccc3)CC2)c1)c1ccc(Cl)c(Cl)c1`: 3.36%. The result for `Nc1ccc(-c2ccc3ccnc(N)c3c2)cc1` reads 9.09%; that for `CCCCCCN1CCCN(Cc2ccc(C(=O)Nc3ccc(Cl)cc3)cc2)CC1`, 15.2%; that for `CN(C)CC(=O)Nc1ccc(-c2ccc3ccnc(N)c3c2)cc1`, 7.95%. The same measure for `COc1cc2ccccc2c(CNCCCCCCNCc2c(OC)c(OC)cc3ccccc23)c1OC`: 12.1%; for `OCC1CCN(Cc2cccc(-c3ccc(-c4nc5cc(C(F)(F)F)ccc5[nH]4)s3)c2)CC1`: 2%; for `Cc1nc(-c2ccc(-c3ccc(NC(=O)c4coc5ccc(N6CC(C)N(C)C(C)C6)cc45)cc3)c(C)c2)no1` (stereo unspecified): 4.08%. The molecule `Nc1c2c(nc3cc(NC(=O)c4ccc([N+](=O)[O-])cc4)ccc13)CCCC2` displayed an IFI of 0%.

In turn, `CC(Cc1ccc(OCCCCOc2ccccc2)cc1)NCCc1ccc(Oc2ccccc2)cc1` (stereo unspecified) showed an IFI of 18.2%.

For `OC(CNc1ccnc(Nc2ccccc2)n1)c1ccc(C(F)(F)F)cc1` (stereo unspecified), the IFI came to 8.08%. The result for `CC(C)COc1ccc(Cl)cc1Cc1ccc(-c2nc3cc(CCN(C)C)ccc3[nH]2)o1` reads 16%; that for `COc1ccc(CCNCCCCCCNCCc2ccc(Cl)c3ccccc23)cc1OC`, 9.42%; that for `CC(=O)Nc1nc(C(=O)Nc2ccc(-c3cccc(-c4nc5cc(C(F)(F)F)ccc5[nH]4)c3)cc2)cs1`, 6.03%.

Consider `COc1cc(C(=O)N2CCOC(CCN3CCC[C@H]3C(=O)Nc3ccccc3)(c3ccc(Cl)c(Cl)c3)C2)cc(OC)c1OC` (stereo partly specified), for which the IFI was determined as 4.83%. As for `FC(F)(F)c1cccc(CCNc2nccc(NCc3ccccc3Cl)n2)c1`, the IFI was found to be 8%. `CN1CC[C@@H](Oc2cc(NC(=O)Nc3ccc(Cl)c(C(F)(F)F)c3)ccc2Cl)C1` displayed an IFI of 7.63%.

For the molecule `CCCCc1ccc2ncc(C(=O)OCC)c(O)c2c1`, the IFI stood at 0.78%. The same measure for `COc1cc2nc(NCc3nc4ccccc4[nH]3)nc(N)c2cc1OC`: 0%. Turning to `Fc1ccc2[nH]c(-c3cccc(-c4ccc(CN5CCC(CCN6CCCCC6)CC5)cc4)c3)nc2c1`, the IFI turned out to be 8.33%. `O=C(Nc1ccc([N+](=O)[O-])cc1O)Nc1ccccc1Oc1ccccc1`: the IFI worked out at 17%. The result for `Cc1cccc2nc(-c3cccc(-c4ccc(NC(=O)C5CCCO5)cc4)c3)[nH]c12` (stereo unspecified) reads 5.31%; that for `N=C(N)Nc1nc(-c2cccc(NC(=O)NCc3ccc(OC(F)(F)F)cc3)c2)cs1`, 3.79%. The same measure for `Cc1c(Cn2nc(Cl)c(N3CCNCC3)cc2=O)cccc1NC(=O)Nc1ccc(-c2ccccc2)cc1`: 10.8%. The same measure for `CN(C)Cc1cccc(-c2cnc(N)c(-c3nc4cc(S(C)(=O)=O)ccc4[nH]3)c2)c1`: 7.41%.
